Test results as given in PubChem BioAssay AID1159580 (chemical genetic matrix, 2015).
In all, about 5,500 compounds went through this assay and about 2,000 (36%) were called active. Another 18% or so got no clear call; they are omitted. Cut-off read from the data, not from the text of the source: active = normalized growth mostly below about 0.91 (no sharp cut-off); inconclusive = no clear call, values can overlap the other calls; inactive = mostly above about 0.92. This is one part of the list.

Experiment: chemical genetic growth profiling, strain panel (AID 1159580);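 note: tested at 20 µM; growth read once vehicle control cultures reached saturation at 30 °C; 1 = growth at the plate median or of vehicle wells; lower values mean less growth of the strain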
Conditions: growth OD

Measured: normalized growth

OC[C@H]1O[C@@H](O[C@H]2[C@H](O)[C@@H](O)[C@@H](O)O[C@@H]2CO)[C@H](O)[C@@H](O)[C@@H]1O
inactive: S. cerevisiae deletion strains, locus YJR075W, strain HOC1, hits give low values 1.02 | S. cerevisiae deletion strains, locus YKL009W, strain mrt4, hits give low values 1.1 | S. cerevisiae deletion strains, locus YKL068W, hits give low values 1 | S. cerevisiae deletion strains, locus YKL085W, strain MDH1 (second series), hits give low values 1.04 | S. cerevisiae deletion strains, locus YKL085W, strain MDH1, hits give low values 1.04 | S. cerevisiae deletion strains, locus YKL160W, strain elf1, hits give low values 1.02 | S. cerevisiae deletion strains, locus YKL190W, strain CNB1, hits give low values 1.01 | S. cerevisiae deletion strains, locus YKR001C, strain vps1, hits give low values 1.02 | S. cerevisiae deletion strains, locus YKR026C, strain gcn3, hits give low values 0.992 | S. cerevisiae deletion strains, locus YKR091W, strain srl3, hits give low values 1 | S. cerevisiae deletion strains, locus YLL001W, strain dnm1, hits give low values 0.98 | S. cerevisiae deletion strains, locus YLL026W, hits give low values 0.994 | S. cerevisiae deletion strains, locus YLL041C, strain sdh2, hits give low values 1.02 | S. cerevisiae deletion strains, locus YLR027C, strain aat2, hits give low values 1.01 | S. cerevisiae deletion strains, locus YLR039C, strain RIC1, hits give low values 1.11 | S. cerevisiae deletion strains, locus YLR058C, strain SHM2, hits give low values 1.02 | S. cerevisiae deletion strains, locus YLR102C, strain apc9, hits give low values 1.02 | S. cerevisiae deletion strains, locus YLR113W, strain HOG1, hits give low values 1.06 | S. cerevisiae deletion strains, locus YLR221C, strain rsa3, hits give low values 0.98 | S. cerevisiae deletion strains, locus YLR258W, strain gsy2, hits give low values 1.01 | S. cerevisiae deletion strains, locus YLR262C, strain YPT6 (second series), hits give low values 1.04 | S. cerevisiae deletion strains, locus YLR262C, strain YPT6, hits give low values 1.05 | S. cerevisiae deletion strains, locus YLR268W, strain sec22, hits give low values 1.04 | S. cerevisiae deletion strains, locus YLR320W, strain mms22, hits give low values 0.997 | S. cerevisiae deletion strains, locus YLR330W, strain CHS5, hits give low values 1.02 | S. cerevisiae deletion strains, locus YLR342W, strain FKS1 (second series), hits give low values 1.09 | S. cerevisiae deletion strains, locus YLR342W, strain FKS1, hits give low values 1.01 | S. cerevisiae deletion strains, locus YLR357W, strain rsc2, hits give low values 0.975 | S. cerevisiae deletion strains, locus YLR370C, strain arc18, hits give low values 1.01 | S. cerevisiae deletion strains, locus YLR371W, strain rom2, hits give low values 1.01 | S. cerevisiae deletion strains, locus YLR384C, strain iki3, hits give low values 0.992 | S. cerevisiae deletion strains, locus YLR418C, strain cdc73, hits give low values 0.975 | S. cerevisiae deletion strains, locus YML016C, strain PPZ1, hits give low values 1.01 | S. cerevisiae deletion strains, locus YML032C, strain rad52, hits give low values 1 | S. cerevisiae deletion strains, locus YML120C, strain ndi1, hits give low values 1.01 | S. cerevisiae deletion strains, locus YML124C, strain tub3, hits give low values 1.01 | S. cerevisiae deletion strains, locus YMR058W, strain fet3, hits give low values 1 | S. cerevisiae deletion strains, locus YMR078C, strain ctf18, hits give low values 1.01 | S. cerevisiae deletion strains, locus YMR125W, strain sto1, hits give low values 0.993 | S. cerevisiae deletion strains, locus YMR129W, hits give low values 1.01 | S. cerevisiae deletion strains, locus YMR205C, strain PFK2, hits give low values 1.01 | S. cerevisiae deletion strains, locus YMR223W, strain ubp8, hits give low values 0.993 | S. cerevisiae deletion strains, locus YMR231W, strain pep5, hits give low values 0.992 | S. cerevisiae deletion strains, locus YMR263W, strain SAP30, hits give low values 1.01 | S. cerevisiae deletion strains, locus YMR307W, strain GAS1, hits give low values 1.07 | S. cerevisiae deletion strains, locus YNL067W, strain RPL9B, hits give low values 1.02 | S. cerevisiae deletion strains, locus YNL071W, strain lat1, hits give low values 1.02 | S. cerevisiae deletion strains, locus YNL153C, strain GIM3, hits give low values 1.01 | S. cerevisiae deletion strains, locus YNL183C, strain NPR1, hits give low values 0.968 | S. cerevisiae deletion strains, locus YNL209W, strain ssb2, hits give low values 1.01 | S. cerevisiae deletion strains, locus YNL233W, strain BNI4, hits give low values 1.01 | S. cerevisiae deletion strains, locus YNL248C, strain rpa49, hits give low values 0.98 | S. cerevisiae deletion strains, locus YNL250W, strain rad50, hits give low values 1.03 | S. cerevisiae deletion strains, locus YNL271C, strain bni1, hits give low values 1.02 | S. cerevisiae deletion strains, locus YNL298W, strain CLA4, hits give low values 0.999 | S. cerevisiae deletion strains, locus YNL307C, strain MCK1, hits give low values 1.02 | S. cerevisiae deletion strains, locus YNL322C, strain KRE1 (second series), hits give low values 0.996 | S. cerevisiae deletion strains, locus YNL322C, strain KRE1, hits give low values 1.02 | S. cerevisiae deletion strains, locus YNR049C, strain mso1, hits give low values 0.998 | S. cerevisiae deletion strains, locus YNR052C, strain pop2, hits give low values 1.01 | S. cerevisiae deletion strains, locus YOL006C, strain TOP1, hits give low values 1.15 | S. cerevisiae deletion strains, locus YOL012C, strain htz1 1.74 | S. cerevisiae deletion strains, locus YOL147C, strain pex11, hits give low values 1.01 | S. cerevisiae deletion strains, locus YOR001W, strain rrp6, hits give low values 0.988 | S. cerevisiae deletion strains, locus YOR061W, strain CKA2, hits give low values 1.03 | S. cerevisiae deletion strains, locus YOR069W, strain VPS5, hits give low values 1.01 | S. cerevisiae deletion strains, locus YOR070C, strain gyp1, hits give low values 1 | S. cerevisiae deletion strains, locus YOR080W, strain dia2, hits give low values 0.988 | S. cerevisiae deletion strains, locus YOR083W, strain WHI5, hits give low values 1.06 | S. cerevisiae deletion strains, locus YOR106W, strain vam3, hits give low values 1.04 | S. cerevisiae deletion strains, locus YOR136W, strain idh2, hits give low values 1.01 | S. cerevisiae deletion strains, locus YOR144C, strain elg1, hits give low values 1 | S. cerevisiae deletion strains, locus YOR184W, strain ser1, hits give low values 1.02 | S. cerevisiae deletion strains, locus YOR231W, strain MKK1, hits give low values 1 | S. cerevisiae deletion strains, locus YOR265W, strain rbl2, hits give low values 1 | S. cerevisiae deletion strains, locus YOR270C, strain vph1, hits give low values 1.13 | S. cerevisiae deletion strains, locus YOR290C, strain snf2, hits give low values 1.03 | S. cerevisiae deletion strains, locus YOR316C, strain cot1, hits give low values 1.02 | S. cerevisiae deletion strains, locus YPL051W, strain arl3, hits give low values 0.992 | S. cerevisiae deletion strains, locus YPL078C, strain atp4, hits give low values 1.01 | S. cerevisiae deletion strains, locus YPL106C, strain sse1, hits give low values 1.02 | S. cerevisiae deletion strains, locus YPL240C, strain hsp82, hits give low values 1 | S. cerevisiae deletion strains, locus YPL241C, strain CIN2, hits give low values 1 | S. cerevisiae deletion strains, locus YPL256C, strain CLN2, hits give low values 0.975 | S. cerevisiae deletion strains, locus YPR119W, strain clb2, hits give low values 1.01 | S. cerevisiae deletion strains, locus YPR141C, strain kar3, hits give low values 1 | S. cerevisiae deletion strains, locus YPR163C, strain tif3, hits give low values 1 | S. cerevisiae deletion strains, locus YPR167C, strain met16, hits give low values 1.02 | S. cerevisiae deletion strains, strain wtn01, hits give low values 1.06 | S. cerevisiae strains, strain wild type, hits give low values 1.02
